PAX8 reporter – PAX8 transcriptional activity inhibition; 360,000 compounds, 1.2% hits; inhibition, % at 12.6 µM; RMG-I TPO-luciferase reporter, SteadyGlo, 24 h;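 active = mean replicate inhibition at least 60% with every replicate also reaching 60%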;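 note: luciferase light reporting Pax8 driven TPO promoter activity; plate controls were median of neutral control wells for no effect and mitoxantrone controls for full effect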
EWS-Fli inh – EWS/Fli transcriptional activity inhibition. AID 651661. A673 NR0B1-luciferase reporter, viability-normalised. 350,000 compounds, 0.67% hits. inhibition, % at 12.6 µM;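 active = mean inhibition of at least 50% after viability correction, with every replicate also passing that limit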;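 note: firefly luciferase signal divided by Alamar Blue viability fluorescence both relative to DMSO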
Peg3 promoter – Peg3 promoter activity inhibition. HeLa PEG-Prom luciferase reporter, luminescence, overnight. inhibition, % at 20 µM. 360,000 compounds, 1.7% hits;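 active = inhibition of at least 50% at 20 µM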
TRPM1 prom inh – MITF TRPM1 promoter inhibition in SK-MEL-5 cells; SK-MEL-5 TRPM1 promoter luciferase, 24 h; inhibition, % at 12.5 µM; 330,000 compounds, 0.83% hits; AID 488899;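 active = mean inhibition across replicates of 60% or more, whatever share of single replicates reaches that level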
ABHD5 PLIN5 PPI – ABHD5-PLIN5 protein interaction inhibition; Q00G26+Q8WTS1; Split G. princeps luciferase complementation, luminescence, 4 h; inhibition, % at 4 µM; 360,000 compounds, 0.78% hits; AID 602281;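 active = inhibition above the mean inhibition across every tested compound plus 3 SD, cut at about 22% in these data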;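 note: 0% = DMSO only wells and the 100% control is not disclosed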
Shn3 3UTR inh – reduces Shn3 3'UTR luciferase signal in osteoblasts; Clone20 osteoblast Shn3 3'UTR firefly luciferase, 24 h; inhibition, % at 12.5 µM; 360,000 compounds, 0.52% hits; AID 588674;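 active = mean inhibition of at least 75% with every replicate also reaching 75%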;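 note: 0% = median of neutral control wells and 100% = pilot-screen positive control compound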
ABHD5-PLIN5 conf – ABHD5-PLIN5 interaction inhibition, confirmed; shares compounds with ABHD5 PLIN5 PPI; biochemical ABHD5-PLIN5 interaction, luminescence; inhibition, % at 4 µM; 2,200 compounds, 67% hits; AID 651612; in the data active = inhibition above about 23%;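 note: 0% = DMSO vehicle wells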
HNF4 counter – active in HNF4 split-luciferase counter-screen for ABHD5-PLIN5 inhibitors | 2,200 compounds, 77% hits | inhibition, % at 4 µM | HNF4 dimerization, luminescence, biochemical | shares compounds with ABHD5 PLIN5 PPI;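 active = mean inhibition across replicate wells exceeding the computed hit threshold, cut at about 13% in these data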;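 note: light from luciferase halves that rejoin when HNF4 fusion proteins dimerize; 0% = DMSO only wells and the 100% control is not given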
Target sequence (P41235 whole entry, looked up, the tested form may be a part): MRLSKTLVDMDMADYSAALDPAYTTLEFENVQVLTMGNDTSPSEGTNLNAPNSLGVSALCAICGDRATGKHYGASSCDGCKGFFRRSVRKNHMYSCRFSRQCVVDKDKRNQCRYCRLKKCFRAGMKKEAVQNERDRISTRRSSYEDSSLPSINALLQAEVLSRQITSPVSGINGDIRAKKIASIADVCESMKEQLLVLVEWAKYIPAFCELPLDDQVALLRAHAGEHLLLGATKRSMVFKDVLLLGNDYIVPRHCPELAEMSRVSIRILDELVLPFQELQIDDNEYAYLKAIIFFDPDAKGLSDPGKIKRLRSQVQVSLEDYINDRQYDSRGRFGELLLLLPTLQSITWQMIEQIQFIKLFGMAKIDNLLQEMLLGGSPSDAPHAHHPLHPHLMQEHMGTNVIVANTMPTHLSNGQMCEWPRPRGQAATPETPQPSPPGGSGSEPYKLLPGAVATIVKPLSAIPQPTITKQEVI
Numbers without * were called inactive; / = not tested or not shown. Compounds with a hit are over-represented: about 3% of the library has one in this group of screens.

SMILES	PAX8 reporter	EWS-Fli inh	Peg3 promoter	TRPM1 prom inh	ABHD5 PLIN5 PPI	Shn3 3UTR inh	ABHD5-PLIN5 conf	HNF4 counter
CCC(=O)N1[C@@H]2c3cccc(=O)n3C[C@@H]2[C@@H](CO)[C@@H]1C(=O)NCC1CC1	-11	2	/	/	/	/	/	/
O=C(C[C@@H]1CC[C@@H]2[C@H](COC[C@@H](O)CN2Cc2ccccc2)O1)N[C@@H]1CCN(Cc2ccccc2)C1	2	-8	/	/	/	/	/	/
Cc1cc(C)c2nc(-c3ccccn3)cc(C(=O)NCc3ccco3)c2c1	/	/	7	12	45*	-9	21	26*
CC(C)c1ccc(NC(=O)c2csnn2)cc1	/	-30	-162	-83	24*	-97	0	3
CNC[C@@H]1OCCCC[C@@H](C)Oc2ccc(NC(=O)c3ccncc3)cc2C(=O)N([C@@H](C)CO)C[C@H]1C	-14	-1	/	/	/	/	/	/
C[C@@H](NC(=O)C[C@@H]1CC[C@@H]2[C@H](COC[C@H](O)CN2C)O1)c1ccccc1	8	-4	/	/	/	/	/	/
O=C1c2ccccc2C(=O)N1Cc1ccco1	/	/	7	4	7	-2	/	/
CCOC(=O)c1ccc(NC(=O)Cn2nc(C)c3ccccc3c2=O)cc1	15	-2	-9	16	2	2	/	/
Cn1cc(CN(CCCN2CCOCC2)C(=S)Nc2cccc(Cl)c2)c2ccccc21	39	9	17	6	25*	29	11	-1
COc1cc(CNc2ccc3c(c2)CCC3)cc(OC)c1O	/	/	-10	7	39*	2	57*	89*
COc1cc(/C=C2/CC/C(=C/c3ccc(O)c(OC)c3)C2=O)ccc1O	71*	59*	-34	14	24*	-4	26*	32*
O=C1/C(=C/C=C/c2ccccc2)Oc2c1ccc(O)c2CN1CCN(CCO)CC1	23	5	-21	1	31*	-15	18	18*
Cc1ccc(NN2C(=O)C=C(c3ccc(Cl)cc3)C2=O)cc1	/	/	105*	19	95*	99*	101*	107*
Cc1cccc(C)c1NC(=O)C(c1ccc(C#N)cc1)n1c(=O)c(-c2ccco2)nc2ccccc21 (stereo not given)	-8	-1	/	/	50*	/	63*	8
C[C@H](CO)N1C[C@H](C)[C@H](CN(C)S(=O)(=O)c2ccc(Cl)cc2)Oc2ccc(NS(=O)(=O)c3ccc(F)cc3)cc2C1=O	/	-3	/	/	/	/	/	/
C[C@H](CO)N1C[C@H](C)[C@@H](CN(C)Cc2ccc(-c3ccccc3)cc2)Oc2ccc(NC(=O)Cc3cn(C)c4ccccc34)cc2CC1=O	/	17	/	/	/	/	/	/
O=C(CCCn1cc([N+](=O)[O-])cn1)NC1CCCCCC1	9	1	8	5	99*	-14	-5	5
CC(=O)N(C)C[C@H]1Oc2cc(-c3ccccc3F)ccc2S(=O)(=O)N([C@@H](C)CO)C[C@H]1C	/	-8	/	/	/	/	/	/
Cc1ccc(/C=C/C(=O)NC2CCCCCCC2)o1	-4	/	17	-16	50*	72	55*	71*
COc1ccc(C(C(=O)NCc2ccccc2)n2c(=O)c(-c3ccco3)nc3ccccc32)cc1 (stereo not given)	4	-17	/	/	72*	/	78*	42*
C/C(=C\c1ccccc1F)C(=O)c1c(C)cc(C)[nH]c1=O	-24	12	3	19	-4	-1	/	/
COc1ccc(N2CCN(S(=O)(=O)CCNC(=O)Cc3ccc([N+](=O)[O-])cc3)CC2)cc1	20	/	-3	0	68*	33	1	-3
CN(C)CC(=O)N1[C@@H](CO)[C@@H](c2ccccc2)C12CN(Cc1cc(F)ccc1F)C2	4	-2	/	/	/	/	/	/
CCOC(=O)c1c(-c2ccc(C)o2)csc1NC(=O)COC(=O)c1ccc(NC(N)=O)cc1	-8	/	13	7	38*	38	21	44*

Source: PubChem BioAssay (several laboratories)
